Screening results from PubChem.
TDP1 cell noCPT – qHTS for Inhibitors of human tyrosyl-DNA phosphodiesterase 1 (TDP1): qHTS in cells in absence of CPT; DT40 Tdp1-/- hTDP1 cells, no CPT, ATP luminescence, 48 h; Potency, µM (highest dose often 46.2 µM), inactives show top-dose activity change, negative = growth inhibition, most hits filed as inhibitors; 15% of 420,000 active; AID 686978, 2013; note: potency is the fitted concentration of half-maximal effect; nearly all actives have a fitted effect of over 55% in size
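Stably hTDP1-transfected Tdp1-null chicken DT40 cells were treated with library compounds minus camptothecin and grown for at least 48 hr at 37 °C, after which cellular ATP was quantified by luminescence.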
DT40 TDP1 CPT – growth inhibition of DT40 Tdp1-/-;hTDP1 cells with camptothecin (screen for TDP1 inhibitors); chicken DT40 Tdp1-/-;hTDP1 cells + 20 nM CPT, ATP luminescence, 48 h; Potency, µM (doses to about 46.2 µM), without a hit: at the top dose activity change, negative = growth inhibition, most hits filed as inhibitors; 12% of 420,000 active; AID 686979; note: potency is the fitted concentration of half-maximal effect; nearly all actives have a fitted effect of over 55% in size
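Chicken DT40 Tdp1-/- cells complemented with human TDP1, 400 cells/well, exposed to compounds plus 20 nM camptothecin for at least 48 h at 37 C; viability read as ATP content by CellTiter-Glo luminescence.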
Gal4-VP16 FLuc – inhibits Gal4-VP16 luciferase reporter, ROR gamma counter-screen; AID 2546; 3.5% of 310,000 active; Drosophila S2 Gal4-VP16 UAS-luciferase, luminescence, 20 h; Potency, µM (highest dose often 53.6 µM), for the others: at the highest dose activity, negative = inhibition, actives largely listed as inhibitors;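 note: Gal4-VP16 expression switched on by copper sulfate through the metallothionein promoter; potency is the fitted concentration of half-maximal effect; nearly all actives have a fitted effect of over 50% in size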
IL1B secr inh – inhibitors of inflammasome signaling (IL-1 beta secretion); THP-1 LPS/ATP IL-1B secretion, AlphaLISA, 16 h; hits give low values; activity change, % at 57.5 µM; 4.7% of 360,000 active; AID 743279; in the data active = activity change below about -50%; inconclusive = mostly about -30% to -49%
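THP-1 cells pretreated 1 hr with compounds (up to 57.5 uM final), then stimulated with LPS (250 ng/mL final) plus ATP (1.25 mM final); secreted IL-1B measured by AlphaLISA after 16 hr, decreased signal indicating inhibition.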
LDHA block – inhibitors of human lactate dehydrogenase A. purified LDHA, NADH/diaphorase-resazurin fluorescence; hits give low values. 0.15% of 480,000 active. AID 1347041. activity change, % (values are at about 110 or 230 µM). P00338; in the data active = activity change below about -30%; inconclusive = mostly about -25% to -30%;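 note: plate controls were DMSO wells for no effect and wells without enzyme for full effect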
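LDH5 2 nM; NADH 0.06 mM, pyruvate 0.2 mM; 200 mM Tris pH 7.4, EDTA, Tween-20; 5 min RT. Detection: diaphorase 0.133 mg/mL + resazurin 37 µM, fluorescence ex540/em590 at 0 and 20 min; normalized to enzyme-free and DMSO wells.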
RORgamma inh – inhibitors of mouse ROR gamma transcriptional activity. P51450. Drosophila S2 Gal4-RORgamma UAS-luciferase reporter, 20 h. Potency, µM (top dose mostly 53.6 µM), for the others: at the highest dose activity change, negative = inhibition, actives largely listed as inhibitors. 5.4% of 310,000 active. AID 2551; note: potency is the fitted concentration of half-maximal effect; nearly all actives have a fitted effect of over 60% in size
Target sequence (P51450 whole entry, looked up, the tested form may be a part): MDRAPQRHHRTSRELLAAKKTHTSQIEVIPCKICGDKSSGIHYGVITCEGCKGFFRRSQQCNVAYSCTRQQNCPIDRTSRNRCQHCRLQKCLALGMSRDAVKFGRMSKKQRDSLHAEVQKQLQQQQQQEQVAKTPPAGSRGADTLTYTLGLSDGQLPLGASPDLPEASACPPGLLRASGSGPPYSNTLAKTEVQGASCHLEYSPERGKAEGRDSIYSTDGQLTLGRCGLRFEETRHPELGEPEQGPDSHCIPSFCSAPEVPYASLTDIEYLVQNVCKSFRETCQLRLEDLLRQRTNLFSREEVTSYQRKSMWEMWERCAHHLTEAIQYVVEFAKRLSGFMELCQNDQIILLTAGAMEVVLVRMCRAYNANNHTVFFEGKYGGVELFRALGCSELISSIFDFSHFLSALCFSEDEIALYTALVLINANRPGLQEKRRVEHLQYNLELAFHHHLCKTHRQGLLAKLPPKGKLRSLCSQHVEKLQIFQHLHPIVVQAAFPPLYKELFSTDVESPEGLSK
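Stable Schneider cell line, Gal4 DNA-binding domain fused to ROR gamma, UAS-luciferase. Cmpd 1 hr RT → CuSO4 700 uM final → 20 hr RT → luciferase reagent 10 min → luminescence.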
Active calls of the source: *; ? = inconclusive; . = no result shown; ! = not active in a repeat; [ ] = dose if it differs, or a comment. A selection: hits, their analogues and other compounds. The true share with any hit is near 18%. Unless noted, calls come from the whole dose curve; as a rule, active = well fitted curve in the direction sought with a large enough effect; inconclusive = small, poorly fitted or top-dose-only effect, or another doubt; inactive = no such curve, though single readings can be large; an effect the other way counts as inactive or inconclusive. Unless noted, % is set by controls: 0 for no effect and ±100 for the full control effect.

SMILES	TDP1 cell noCPT	DT40 TDP1 CPT	Gal4-VP16 FLuc	IL1B secr inh	LDHA block	RORgamma inh
CC1=C2[C@@H]3OC(=O)[C@@H](C)[C@@H]3CC[C@]2(C)C=CC1=O	.	.	2%[17 µM]	.	.	0%[16.9 µM]
C=C[C@H]1CN2CC[C@H]1C[C@H]2c1[nH]c2ccccc2c1CCO	-26%	14%	-1%	.	.	-14%
CC1C(=O)OC2C(O)C34C5OC(=O)[C@@]3(OC3OC(=O)[C@H](O)[C@]34C(C(C)(C)C)C5O)[C@]12O (stereo partly specified)	5%	16%	-1%	.	.	15%
C=C1C2C[C@]3(C4CC5[C@@]6(C)CC[C@H](O)[C@@]5(C3CC2=O)C4[N+]([O-])(CC)C6)[C@@H]1O (stereo partly specified)	-8%[9.04 µM]	12%[9.04 µM]	-3%	.	.	-5%
COC(=O)C1=C(c2ccc(F)cc2OCc2ccccc2)C[C@@H]2CC[C@H]1N2C(=O)NCc1ccc(N(C)C)cc1	?	?	.	?	-2	.
CN1CC[C@@]2(CCCN(C(=O)c3ccncc3)C2)C1	-15%	-6%	-3%	.	.	-4%
CC1=C(N2CC2)C(=O)C(CO)=C(N2CC2)C1=O	0.029µM*	0.026µM*	.	-99*	37	.
Clc1ccc(C(Cl)(Cl)Cl)cc1Cl	.	.	-4%	.	.	-1%
COc1ccc(N2C(=O)C(=O)N(c3ccc(OC)cc3)P2(=O)N(CCCl)CCCl)cc1	-15%	-24%	.	-1	-9	.
Cc1nc2cc(C(F)(F)F)ccc2n1C1CCN(Cc2nnnn2CCc2ccccc2)CC1	13µM*	18µM*	3%	?	-3	?
CC(=O)N1CC2CC(C1)c1cccc(=O)n1C2 (stereo unspecified)	-2%	14%	6%	.	.	-9%
COc1ccc(OC)c(C[C@H](C)N)c1	-27%[92.5 µM]	-30%[92.5 µM]	.	.	.	.
COc1ccccc1C(=O)Nc1nnc(-c2ccc(Cl)cc2)o1	?	-22%	?	-14	1	?
COc1ccc(C2=NCC(=S)Nc3ccc(Cl)cc32)cc1OC	?	-13%	.	45	-10	.
C[C@@H]1C[C@H]2OC(=O)C3(CO3)[C@H]2[C@H](O)[C@]2(C)C(=O)C3OC3[C@@H]12 (stereo partly specified)	.	.	?	.	.	10µM*
O=C1CSC(c2ccccc2Br)c2cn[nH]c2N1 (stereo unspecified)	.	.	.	.	11	.
COC(=O)C(Cc1ccc(N(CCCl)CCCl)cc1)N=Cc1ccccc1O (stereo unspecified)	0.082µM*	0.12µM*	?	-97*	-7	7.9µM*
CCn1cc(CN(C)S(=O)(=O)c2ccc3ccccc3c2)c(C)n1	5.8µM*	5.2µM*	?	8	1	?
O=CNc1ccc(OP(=O)(Oc2ccccc2)Oc2ccccc2)cc1	-26%	-24%	4%	-20	-3	-1%
COc1ccc(CC(C)NCCC(c2ccccc2)c2ccccc2)cc1 (stereo unspecified)	16µM*	13µM*	.	-71*	0	.
CC(C)(C)CC(C)(C)NCCc1ccccc1	.	.	.	.	3	.
CCCN(CCC)CCc1c[nH]c2ccc(C(N)=O)cc12	-5%[92.5 µM]	-9%[92.5 µM]	.	.	5	.
CCCOC(C(=O)OC1CCN(C)CC1)(c1ccccc1)c1ccccc1	12µM*	21µM*	1%	.	.	-25%
O=C(/C=C/c1ccccc1)c1c(O)n(CCc2ccccc2)c(=O)[nH]c1=O	2.6µM*	5.2µM*	22%	-23	-1	-33%[10 µM]
CCOC(=O)C(O)(c1ccc(NC(=S)NC(=O)c2ccc(Cl)cc2Cl)c(C)c1)C(F)(F)F (stereo unspecified)	12µM*	?	?	-54*	0	13µM*
SMILES	TDP1 cell noCPT	DT40 TDP1 CPT	Gal4-VP16 FLuc	IL1B secr inh	LDHA block	RORgamma inh
COc1cc2c(c(OC)c1OC)-c1ccc(OC)c(=O)cc1[C@@H](NC(C)=O)CC2	0.19µM*!	0.016µM*	-9%	69	-4	-27%
CCOc1cc(C=C2C(=O)NC(=S)NC2=O)ccc1O	-21%	-29%	.	-3	-6	.
CCC1Nc2ncnc(N3CCN(c4ccccn4)CC3)c2N(Cc2ccc(Br)cc2)C1=O (stereo unspecified)	?	?	.	?	3	.
CC(C)(C)C(O)C(Cc1ccc(Cl)cc1Cl)n1cncn1 (stereo unspecified)	.	.	0%	.	.	18%
CN(C)C1(CNC(=O)Nc2ccc(Cl)c(Cl)c2)CCCCC1	?	?	-19%	-72*	-7	-2%
COc1ccc(C(c2nnnn2Cc2ccccc2)N2CCC3(CC2)C(=O)NCN3c2ccccc2)cc1 (stereo unspecified)	?	?	.	-58*	-1	.
Cc1c(C(=O)Nc2ccccc2Cl)oc2ccc(S(=O)(=O)N3CCCCC3)cc12	16µM*	21µM*	.	.	-1	.
CC1CN(c2ccccn2)C(C)CN1C(=O)C(O)(c1ccccc1)c1ccccc1 (stereo unspecified)	23µM*	29µM*	.	4	-1	.
CCOC(=O)c1c(C)n(C2CCCCCC2)c2ccc(O)cc12	.	.	.	.	11	.
Cc1oc(-c2ccccc2)nc1CN1C(=O)C(C)N=C(c2ccccc2F)c2cc(Cl)ccc21 (stereo unspecified)	?	?	-11%	-13	0	13µM*
CC(C)[C@H](NC(=O)[C@H](CCC(=O)O)NC(=O)[C@H](Cc1ccccc1)NC(=O)[C@H](C)NC(=O)[C@@H](N)Cc1ccc(O)cc1)C(=O)N[C@H](C(=O)NCC(N)=O)C(C)C	-16%[4.12 µM]	?	.	.	.	.
CC1=C/C(=N\NC(=S)NCCc2ccccc2)CC(C)(C)C1	?	?	?	-7	-12	0.5µM*
COC(=O)C1=C(c2ccc(F)cc2OCc2ccccc2)C[C@@H]2CC[C@H]1N2C(=O)NC(C)C	21µM*	?	.	-14	2	.
O=C(Nc1ccc(Cl)cc1)Nc1ccc(Cl)c(C(F)(F)F)c1	3.3µM*	4.7µM*	.	.	.	.
CN1C(=O)C(=Cc2ccccc2OCc2ccccc2Cl)C(=O)N(C)C1=O	?	?	-5%	37	-45*	-11%
COc1ccccc1N1C(=O)NC(=O)/C(=C/c2ccc3c4c(cccc24)CC3)C1=O	?	?	-17%	?	-21	-23%
OC(Cc1ccccc1)(c1ccccc1)C1CN2CCC1CC2 (stereo unspecified)	16µM*	15µM*	-6%	-14	-2	-14%
COc1ccccc1NC(=O)Cn1c(=O)n(-c2cccc(Cl)c2)c(=O)c2sc3ccccc3c21	6.5µM*	13µM*	.	.	-10	.
O=C(Oc1ccc([N+](=O)[O-])cc1)N1CCN(/[N+]([O-])=N/Oc2ccc([N+](=O)[O-])cc2[N+](=O)[O-])CC1	.	.	.	.	1	.
Cn1c(O)c(C(=Nc2ccc(F)cc2)c2ccccc2Cl)c(=O)n(C)c1=O	7.3µM*	?	1%	-24	8	20%
CC(=O)OC[C@]12CCC(C)=C[C@H]1O[C@@H]1[C@H](O)[C@@H](OC(C)=O)[C@@]2(C)[C@]12CO2	0.016µM*	0.021µM*	0.0016µM*	-106*	-3	0.032µM*
Cc1c(CC(=O)N2CCN(C(c3ccccc3)c3ccccc3)CC2)c(=O)oc2cc(O)ccc12	.	.	.	.	16	.
N#Cc1cc2c(nc1SCC(=O)Nc1ccc(Cl)cc1)C1CCN2CC1	?	?	10%	-19	1	30%
